52 molecules from PubChem BioAssay AID2551 (National Center for Advancing Translational Sciences (NCATS), 2010) can be followed below.

About 17,000 (5.5%) of roughly 310,000 compounds were called active. Another 11% or so got no clear call; they are omitted. Only a selection was taken, and actives are over-represented in it overall. Values without a mark were called inactive. The call rests on the fitted dose curve; in most records, active means well fitted inhibition curve with a large enough effect; inconclusive means small, poorly fitted or top-dose-only effect, or effect the other way; inactive means no such curve, though single readings can be large or run the other way.
On the % scale 0 is the no-effect control and ±100 the full control effect; potency means the concentration at half of the fitted maximal effect.

Nuclear receptor ROR-gamma (Mus musculus), sequence (P51450 whole entry, looked up, the tested form may be a part): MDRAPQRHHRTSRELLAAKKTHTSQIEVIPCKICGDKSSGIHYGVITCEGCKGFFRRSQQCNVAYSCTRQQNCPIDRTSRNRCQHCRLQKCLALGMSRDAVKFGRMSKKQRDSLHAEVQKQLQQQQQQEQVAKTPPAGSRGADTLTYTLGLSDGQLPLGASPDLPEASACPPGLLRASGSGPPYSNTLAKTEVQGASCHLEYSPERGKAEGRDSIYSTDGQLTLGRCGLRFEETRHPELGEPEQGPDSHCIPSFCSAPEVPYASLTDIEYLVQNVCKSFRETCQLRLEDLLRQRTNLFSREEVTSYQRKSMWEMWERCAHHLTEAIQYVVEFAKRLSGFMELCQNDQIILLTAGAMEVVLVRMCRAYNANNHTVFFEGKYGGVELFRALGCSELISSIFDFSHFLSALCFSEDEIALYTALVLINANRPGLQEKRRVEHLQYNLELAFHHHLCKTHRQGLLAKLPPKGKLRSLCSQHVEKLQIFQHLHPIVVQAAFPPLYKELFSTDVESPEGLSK

In the assay the target is Nuclear receptor ROR-gamma (Mus musculus) (UniProt P51450). As to the kind of experiment: qHTS for inhibitors of ROR gamma transcriptional activity. Further: nearly all actives have a fitted effect of over 60% in size. The settings on record: Drosophila S2 Gal4-RORgamma UAS-luciferase reporter, 20 h; series mostly up to 53.6 µM; activity change, negative = inhibition: at the top concentration. Put shortly:
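Read-out: Photinus luciferase luminescence; inhibitors lower reporter signal. Insect Schneider cells with Gal4-ROR gamma fusion under metallothionein promoter, UAS reporter; 700 uM final copper sulfate induction, 20 hr, ambient temperature.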
A general note: In qHTS, concentration-response curves come from the screen itself.
Take `CCc1ccc(NC(=O)CS(=O)CC(=O)N2CCN(c3ccccc3F)CC2)cc1` (configuration not stated): the “activity change, negative = inhibition” value is -24.2%.
Consider `CCOC(=O)c1sc2nc(C)[nH]c(=O)c2c1C`, for which the “activity change, negative = inhibition” value is 18.3%.
Turning to `O=S(=O)(NCc1ccccn1)c1ccc(Br)s1`, the Potency was 8.91 µM (active).
For `COc1ccc2oc(C(=O)NCc3ccco3)c(C)c2c1`, the “activity change, negative = inhibition” value is 3.55%.
Turning to `Cc1onc(C(=O)Nc2ccc3c(c2)OCO3)c1[N+](=O)[O-]`, the “activity change, negative = inhibition” value was 36.5%.
For `CC1CCCCN1S(=O)(=O)c1ccc(C(=O)Nc2nnc(-c3cccs3)o2)cc1` (configuration not stated), the Potency was 0.0891 µM (active).
In the case of `Cc1ccc(OC(=O)c2cncc(Br)c2)c(C)c1`, the “activity change, negative = inhibition” value was -23% [at 1.91 µM].
With `CCOC(=O)N1CCC(N2Cc3cccc(C(=O)Nc4c(C)cccc4CC)c3C2=O)CC1`, the “activity change, negative = inhibition” value is -1.98%.
With `CC(=O)Nc1cccc(NC(=O)CSc2nccn2Cc2ccc(F)cc2)c1`, the “activity change, negative = inhibition” value is -10.8%.
Take `NS(=O)(=O)c1ccc(NC(=S)N2CCCC2)cc1`: the “activity change, negative = inhibition” value was -8.65%.
Still for that read-out and setting: the value for `NC(=O)N1CCc2ccccc21` was 1.35%; that for `Cc1ccc2c(=O)cc(C(=O)NCCc3ccc(S(N)(=O)=O)cc3)oc2c1C` was -29%.
Same read-out and setting: the same measure for `O=C(CN1CCN(c2ccccn2)CC1)Nc1ccc(Br)cc1`: 6%.
Take `C[C@H]1[C@H]2c3nc4ccccc4n3C[C@H]1ON2C1CCCCC1`: the Potency was 11.2 µM (active).
As for `O=C(N/N=C/c1cccc(OC(=O)c2ccc([N+](=O)[O-])cc2)c1)c1cccnc1`, the “activity change, negative = inhibition” value was -6.76%.
The same measure, in the same setting: the value for `CCOc1ccc2[nH]c(=O)c(CN(CCCO)S(=O)(=O)c3ccc(F)cc3)cc2c1` was 12.8%; that for `CCC(=O)Nc1nnc(S(=O)(=O)N(CC(C)C)c2ccccc2)s1` was -21.1%; that for `Cc1ccc(CCNC(=O)c2ccc3nc4ccccc4c(=O)n3c2)cc1` was 2.06%.
For the molecule `C=CCn1c(CCNC(=O)c2cccs2)n[nH]c1=S`, the Potency is 17.8 µM (active).
As to `O=C(CC1CCCCC1)NCc1ccccc1`, the “activity change, negative = inhibition” value was -26.9%.
On the same count and under the same terms, the value for `O=C(N/N=C/c1ccco1)c1ccc(C(=O)N/N=C/c2ccco2)o1` was 18.2%; that for `O=C(Nc1ccc(C(=O)O)cc1)/C(=C\c1ccccc1)NC(=O)c1ccc(Br)cc1` was 9.49%.
In the case of `COC(=O)c1ccc(NC(=O)c2cc3c(CO)cnc(C)c3oc2=Nc2cccc(C(N)=O)c2)cc1`, the “activity change, negative = inhibition” value is 24.6%.
As for `CC(C)[C@H](NC(=O)OCc1ccccc1)C(=O)OCc1ccccc1`, the “activity change, negative = inhibition” value was -28.3%.
Take `O=C(Nc1nc2ccccc2s1)c1ccc2c(c1)OCO2`: the Potency was 7.94 µM (active).
In the case of `O=C(CCN1CCN(c2ccccc2)CC1)NNC(=S)Nc1ccccc1`, the Potency is 10 µM (active).
In the case of `CN(Cc1ccccc1)C(=O)c1ccc(NC2=NC3CS(=O)(=O)CC3S2)cc1` (configuration not stated), the “activity change, negative = inhibition” value was -0.867%.
For the molecule `COc1ccc(C2=NN(c3ccccc3)C(c3cccs3)C2)cc1` (configuration not stated), the “activity change, negative = inhibition” value is 23.1%.
For `Cc1cc(C2=NNC(=Nc3ccc(S(=O)(=O)N4CCOCC4)cc3)SC2)c(C)n1CC1CCCO1` (configuration not stated), the “activity change, negative = inhibition” value is 9.62%.
As to `COCCn1c(SCC(=O)N2CCCCCC2)nc2c(c1=O)SCC2`, the “activity change, negative = inhibition” value is 4.84%.
For `CN1C(=O)c2ccc(C(=O)Nc3ccc(Br)cn3)cc2C1=O`, the “activity change, negative = inhibition” value was 10.1%.
Take `O=C(Nc1nnc(-c2ccco2)o1)c1ccc(S(=O)(=O)N2CCOCC2)cc1`: the Potency is 1.78 µM (active).
`S=c1[nH]cc(-c2ccc(Cl)cc2)n1-c1ccccc1`: the “activity change, negative = inhibition” value is 6.26%.
The same measure, in the same setting: the same measure for `CCOc1ccc(NC(=O)c2nc(SCC)ncc2Cl)cc1`: 7.38%.
Same read-out and setting: the value for `CC1CCCCC1NC(=O)c1cn(C)c2ccc(S(=O)(=O)N3CCOCC3)cc2c1=O` (configuration not stated) was 15.2%.
As for `CCOC(=O)c1cnc(-c2ccccc2)nc1Oc1ccc(C)cc1`, the “activity change, negative = inhibition” value is -0.933%.
Same read-out and setting: the same measure for `CC(CNC(=O)c1ccc(Br)o1)NC(=O)c1ccc(Br)o1` (configuration not stated): -15%; for `COc1cc(-c2c(-c3ccc4c(c3)OCO4)noc2C)ccc1F`: -12.6%; for `COc1ccc(C(=O)O)cc1S(=O)(=O)NCc1cccnc1`: 33.5%.
With `Cc1cc(C)cc(NC(=S)NCCc2c[nH]c3ccccc23)c1`, the Potency was 7.08 µM (active).
Regarding `CC1(c2ccc3ccccc3c2)NC(=O)N(CC(N)=O)C1=O` (configuration not stated), the “activity change, negative = inhibition” value is -5.53%.
Take `Cc1ccc(NC(=S)Nc2ncccc2C)c(C)c1`: the Potency is 4.47 µM (active).
`COc1cc(OC)c(NS(=O)(=O)c2cn(C)cn2)cc1Cl`: the “activity change, negative = inhibition” value is -31.2%.
Regarding `Cc1ccc(C(=O)NCCN2CCOCC2)cc1C`, the “activity change, negative = inhibition” value was -24.5%.
The same measure, in the same setting: the same measure for `Cc1nc2sc(C(c3ccco3)N3CCOCC3)c(O)n2n1` (configuration not stated): -1.57%; for `COc1ccc2nc(NC(=O)[C@@H]3CCCN3C(=O)c3cccs3)sc2c1`: 40.9%.
Regarding `Cc1c(Cl)c([N+](=O)[O-])nn1Cc1ccc(C(=O)N/N=C\c2cc(Cl)ccc2O)o1`, the Potency was 5.01 µM (active).
`Cc1cc(Cl)c2oc(C(=O)NC(C)c3ccncn3)c(C)c2c1` (configuration not stated): the “activity change, negative = inhibition” value was -22.4%.
Consider `O=C1/C(=C/c2ccc3c(c2)OCO3)CCC/C1=C\c1ccc2c(c1)OCO2`, for which the Potency was 11.2 µM (active).
`C=CCNC(=S)NNC(=O)COc1c(Cl)cc(Cl)cc1Cl`: the Potency was 1.26 µM (active).
Turning to `COc1cccc(NC(=O)c2ccccc2N(Cc2ccccc2)S(C)(=O)=O)c1`, the “activity change, negative = inhibition” value was 1.83%.
As to `Cc1ccc(Sc2cc(C(=O)c3ccccc3C(=O)O)ccc2[N+](=O)[O-])cc1`, the “activity change, negative = inhibition” value is 13%.
